Measured values as given in PubChem BioAssay (NCATS).
Values joined by “and” are separate entries in the source; they are usually repeats but may differ in a detail not shown here. Equal values may be shown once. Inconclusive results are not listed. Active and inactive are the calls of the source. The call rests on the fitted dose curve.

Assay: qHTS Assay for Lipid Storage Modulators (AID 1519); on activity change, negative = inhibition: on the % scale 0 is the no-effect control and ±100 the full control effect
Conditions: Drosophila S3 cells, BODIPY lipid droplet/cell ratio, laser cytometry, cells loaded with oleic acid
Description: NIH Molecular Libraries Probe Production Centers Network [MLPCN]
NIH Chemical Genomics Center [NCGC]
Assay Submitter (PI): Beller, Mathias; Max-Planck-Institut fur Biophysikalische Chemie
NCGC Assay Overview: Storing lipids as a reservoir for energy or the anabolism of elementary metabolites is a common feature of probably all cells and is conserved from bacteria to humans. The universal cellular lipid storage organelle is the so-called lipid storage droplet (LD). Although ubiquitous, LDs share a simple structure composed of a hydrophobic core that harbors the storage lipids, which is shielded by a droplet-specific phospholipid monolayer to which proteins are attached. The current model of LD biogenesis involves an incorporation of the lipid core into the membrane leaflets of the endoplasmic reticulum (ER) followed by a subsequent budding-like maturation of a LD, which ultimately pinches off. Once released, LD volume can increase by localized lipogenesis or fusion of existing droplets. Storage lipids are re-mobilized enzymatically by lipase activity. Lipase regulation in the adipocyte is heavily studied and involves multiple components including catecholamine signaling, the LD-associated proteins Perilipin and comparative gene identification-58 (CGI-58) and at least two lipases named hormone sensitive lipase (HSL) and adipocyte triglyceride lipase (ATGL). LD regulation outside of the adipocyte is poorly understood and only few components are known. However, there is an urgent need to learn more about ectopic fat depots as mislocalized storage of lipids, for example in the liver or muscle, is an eminent health problem associated with insulin resistance or the metabolic syndrome. We developed a laser-scanning cytometer assay to enable 1,536-well screening and combined the results of the small molecules screen with an RNAi database based on lipid storage.
NCGC Assay Protocol Summary:
We dispensed 4 uL of cells at 1.25 x 10^6 cells/mL into LoBase Aurora COC 1,536-well plates (black walled, clear bottom) with a bottle-valve solenoid-based dispenser (Aurora) to obtain 5,000 cells/well. Triacsin C (Sigma-Aldrich T-4540), an inhibitor of long-chain fatty acyl CoA synthetase that blocks synthesis of triglycerides, was used as a positive control for lipid under-storage. A total of 23 nL of compound solution of different concentrations were transferred to the assay plates using a Kalypsys pin tool equipped with a 1,536-pin array containing 10-nL slotted pins (FP1S10, 0.457-mm diameter, 50.8 mm long; V&P Scientific). One microliter of oleic acid (400 uM) was added, and the plate was lidded with stainless steel rubber gasket lined lids containing pinholes. […] Fluorescence was detected by excitation of the fluorophores with a 488-nm laser on an Acumen Explorer (TTP Lab Tech). The total intensity in channel 1 (500-530 nm) reflected lipid droplet accumulation. […] The ratio of the total intensity in PMT channel 1 over total intensity of channel 3 was also calculated. Percent activity was computed relative to an internal control (100% inhibited lipid droplet deposition due to the presence of 20 uM Triacsin C), which was added to 32 wells/plate.

[1] = measured here: cell count channel max response
[2] = measured here: lipid channel max response

| SMILES | activity change, negative = inhibition (at 25.7 µM (top of the series)) | activity change, negative = inhibition (at 57.5 µM (top of the series)) | max response [1] | max response [2] |
| --- | --- | --- | --- | --- |
| COc1ccc2c3c1OC1C[C@@H](O)C=C[C@@]31CCN(C)C2 (stereo partly specified) | -1.59% (inactive) | -3.75% (inactive) | 1.47% and -27.6% | -1.31% and -11.1% |
| O=C(O)CCc1nc(-c2ccccc2)c(-c2ccccc2)o1 | 0.686% (inactive) | – | 0.745% | 2.18% |
| CCN(CC)C(=O)c1ccc(O)c(OC)c1 | 0.695% (inactive) | – | 14.3% | 14.5% |
| CCN(CC)CCOC(=O)c1ccc(N)cc1 | -0.292% (inactive) | 1.41% (inactive) | 4.92% and -22.1% | 5.47% and -19.5% |
| Clc1ccc(Cn2c(CN3CCCC3)nc3ccccc32)cc1 | -4.13% (inactive) | – | -8.03% | -12.8% |
| CC(C)OC(=O)C(C)(C)Oc1ccc(C(=O)c2ccc(Cl)cc2)cc1 | -4.12% (inactive) | – | -11.4% | -14.8% |
| CC/C(=C(\c1ccccc1)c1ccc(OCCN(C)C)cc1)c1ccccc1 | – | 6.58% (inactive) | 6.28% | 15.3% |
| CC(C)(C)c1ccc(C(O)CCCN2CCC(C(O)(c3ccccc3)c3ccccc3)CC2)cc1 (stereo unspecified) | – | -1.34% (inactive) | -10.3% | -13.9% |
| O=c1cc(-c2ccc(O)cc2)oc2cc(O)cc(O)c12 | – | 5.85% (inactive) and 0.858% (inactive) and 6.23% (inactive) | -3.26% and -4.54% and 14.7% | 4.46% and -2.56% and 22.7% |
| C[C@]12CCC3c4ccc(O)cc4CCC3C1CCC2=O (stereo partly specified) | – | 3.27% (inactive) | -11.3% | -4.67% |
| O=C1NC(=O)C(c2ccccc2)(c2ccccc2)N1 | – | 7.13% (inactive) and 0.319% (inactive) | 12.1% and -15.7% | 24.5% and -14.7% |
| Cc1cccc(C)c1OCC(C)N (stereo unspecified) | – | 1.76% (inactive) and 1.1% (inactive) | 8.91% and -0.493% | 19.3% and 0.0191% |
| COc1ccc(-c2coc3cc(O)ccc3c2=O)cc1 | – | -1.11% (inactive) | 3.06% | 2.76% |
